PubChem BioAssay (EPA / NIEHS)
Active and inactive are the calls of the source. Rule for the calls: active = hit-call score of the fitted dose curve at least 0.9, where 1 is the maximum; inactive = score below 0.9.

How the values were obtained:
Conditions in all cases: mRNA level, 48 h; actives raise or lower the signal
[1] = read-out: Alkaline Phosphatase, Placental (ALPP) gene, ALPP (gene 250); assay: LTEA_HepaRG_ALPP: Life Technologies and Expression Analysis (LTEA) Assay for Alkaline Phosphatase, Placental (ALPP) gene using HepaRG (AID 2283468)
Procedure, shortened: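 Differentiated human HepaRG cells were plated and cultured 48 h, then exposed in duplicate for 48 h in serum-free induction medium to eight half-log concentrations from 100 uM in 0.5% DMSO. ALPP mRNA was measured by TaqMan qRT-PCR, normalized to ACTB, GAPDH, POLR2A.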

[2] = read-out: Bcl-2 (BAD) gene, BAD (gene 572); assay: LTEA_HepaRG_BAD: Life Technologies and Expression Analysis (LTEA) Assay for Bcl-2 (BAD) gene using HepaRG (AID 2283469)
Procedure, shortened: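 Differentiated HepaRG cells were exposed in duplicate in 0.5% DMSO for 48 h to eight-point half-log concentrations up to 100 uM. BAD mRNA was measured by Fluidigm TaqMan qRT-PCR, normalized to ACTB, GAPDH and POLR2A, and fitted bidirectionally against DMSO.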

[3] = read-out: Bcl-2 (BAX) gene, BAX (gene 581); assay: LTEA_HepaRG_BAX: Life Technologies and Expression Analysis (LTEA) Assay for Bcl-2 (BAX) gene using HepaRG (AID 2283470)
Procedure, shortened: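 Differentiated human HepaRG cells, plated 48 h then switched to serum-free induction medium, were exposed 48 h to 8 half-log concentrations up to 100 uM in 0.5% DMSO; BAX mRNA measured by qRT-PCR, normalized to ACTB, GAPDH, POLR2A.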

[4] = read-out: adenosine kinase (ADK) gene, ADK (gene 132); assay: LTEA_HepaRG_ADK: Life Technologies and Expression Analysis (LTEA) Assay for adenosine kinase (ADK) gene using HepaRG (AID 2283471)
Procedure, shortened: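 Differentiated HepaRG cells dosed 48 h in serum-free induction medium, 0.5% DMSO vehicle, eight half-log concentrations from 100 uM, in duplicate. ADK mRNA by TaqMan qRT-PCR normalised to ACTB, GAPDH, POLR2A; bidirectional fit versus DMSO.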

[5] = read-out: Alpha-fetoprotein (AFP) gene, AFP (gene 174); assay: LTEA_HepaRG_AFP: Life Technologies and Expression Analysis (LTEA) Assay for Alpha-fetoprotein (AFP) gene using HepaRG (AID 2283472)
Procedure, shortened: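 Human HepaRG cells plated 48 h, then switched to serum-free induction medium and exposed in duplicate for 48 h to 8-point half-log series from 100 uM in 0.5% DMSO. AFP mRNA by qRT-PCR, normalized to ACTB, GAPDH, POLR2A; bidirectional fit versus DMSO.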

BCL2L11 (gene 10018) = assay: LTEA_HepaRG_BCL2L11: Life Technologies and Expression Analysis (LTEA) Assay for Bcl-2 (BCL2L11) gene using HepaRG (AID 2283473)
Procedure, shortened: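 Differentiated human HepaRG cells in serum-free induction medium were exposed in duplicate for 48 h to eight concentrations (top 100 uM, half-log steps, 0.5% DMSO). BCL2L11 mRNA was quantified by TaqMan qRT-PCR, normalized to ACTB/GAPDH/POLR2A, bidirectional fit versus DMSO.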

[6] = read-out: Apolipoprotein A-V (APOA5) gene, APOA5 (gene 116519); assay: LTEA_HepaRG_APOA5: Life Technologies and Expression Analysis (LTEA) Assay for Apolipoprotein A-V (APOA5) gene using HepaRG (AID 2283474)
Procedure, shortened: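 Differentiated human HepaRG cells were exposed in duplicate for 48 h to eight half-log concentrations from 100 uM in 0.5% DMSO. APOA5 mRNA was quantified by TaqMan qRT-PCR, normalized to ACTB, GAPDH and POLR2A, and fitted bidirectionally against DMSO.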

[7] = read-out: Apoptosis regulator Bcl-2 (Homo sapiens) (UniProt P10415); assay: LTEA_HepaRG_BCL2: Life Technologies and Expression Analysis (LTEA) Assay for Bcl-2 gene using HepaRG (AID 2283475)
Procedure, shortened: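 Differentiated HepaRG cells in serum-free induction medium were exposed for 48 h to eight half-log concentrations up to 100 uM in 0.5% DMSO, in duplicate. BCL2 mRNA was quantified by TaqMan qRT-PCR normalised to ACTB, GAPDH and POLR2A, with bidirectional fitting versus DMSO.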

[8] = read-out: Bcl-2 (BID) gene, BID (gene 637); assay: LTEA_HepaRG_BID: Life Technologies and Expression Analysis (LTEA) Assay for Bcl-2 (BID) gene using HepaRG (AID 2283476)
Procedure, shortened: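 Differentiated HepaRG cells in serum-free induction medium were exposed in duplicate for 48 h to eight half-log concentrations up to 100 uM in 0.5% DMSO. BID mRNA was quantified by qRT-PCR, normalized to ACTB, GAPDH and POLR2A.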

Caspase-3 (Homo sapiens) = Caspase-3 (Homo sapiens) (UniProt P42574); assay: LTEA_HepaRG_CASP3: Life Technologies and Expression Analysis (LTEA) Assay for cysteine-aspartic acid protease (CASP3) using HepaRG (AID 2283477)
Procedure, shortened: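 Differentiated human HepaRG cells in serum-free induction medium were exposed 48 h to 8-point half-log concentrations from 100 uM (0.5% DMSO vehicle). CASP3 mRNA was measured by qRT-PCR, normalised to ACTB, GAPDH and POLR2A, with bidirectional fitting against DMSO.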

Measured: AC50

Caspase-3 (Homo sapiens), sequence (P42574 whole entry, looked up): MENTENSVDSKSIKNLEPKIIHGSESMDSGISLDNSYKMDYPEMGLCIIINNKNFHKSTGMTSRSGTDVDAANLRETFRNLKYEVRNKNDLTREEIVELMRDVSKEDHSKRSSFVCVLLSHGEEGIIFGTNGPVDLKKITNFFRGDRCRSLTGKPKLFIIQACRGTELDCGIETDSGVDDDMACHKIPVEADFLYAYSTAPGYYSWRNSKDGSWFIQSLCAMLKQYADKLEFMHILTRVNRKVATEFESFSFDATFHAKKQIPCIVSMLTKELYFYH
Apoptosis regulator Bcl-2 (Homo sapiens), sequence (P10415 whole entry, looked up): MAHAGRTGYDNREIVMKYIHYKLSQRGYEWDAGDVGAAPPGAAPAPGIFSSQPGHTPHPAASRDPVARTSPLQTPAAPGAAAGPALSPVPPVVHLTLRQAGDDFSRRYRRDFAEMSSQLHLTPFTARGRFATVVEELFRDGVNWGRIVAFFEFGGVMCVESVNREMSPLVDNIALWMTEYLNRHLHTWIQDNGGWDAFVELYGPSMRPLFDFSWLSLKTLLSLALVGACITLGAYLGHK

N#C[C@@H]1CC(F)(F)CN1C(=O)CNC1CC2CCC(C1)N2c1ncccn1 (stereo partly drawn)
inactive: all assays above

CC(=O)CC(C)(C)O
inactive: all assays above

CCCCCCCCCCCCN1CCCC1=O
inactive: all assays above

CCCCCCCCCCCCCCCS(=O)(=O)Oc1ccccc1
inactive: all assays above

NC(=O)N1C(=O)C(C(=O)c2cc(Cl)cs2)c2cc(F)c(Cl)cc21 (stereo not drawn)
active: [1] 50 µM | [4] 17.5 µM | [6] 35.1 µM | [7] 50 µM | Caspase-3 (Homo sapiens) 19.1 µM
inactive: all other assays above

OCCC(F)(F)C(F)(F)C(F)(F)C(F)(F)C(F)(F)C(F)(F)C(F)(F)C(F)(F)F
inactive: all assays above

CC(C)(C)c1ccc(O)c(C(C)(C)C)c1
active: [7] 0.123 µM
inactive: all other assays above

c1ccc2c(c1)Cc1ccccc1-2
inactive: all assays above

CC1=C(/C=C/C(C)=C/C=C/C(C)=C/C(=O)O)C(C)(C)CCC1
active: [3] 20.4 µM | [5] 35.9 µM
inactive: all other assays above

CC#C[C@]1(O)CC[C@H]2[C@@H]3CCC4=CC(=O)CCC4=C3[C@@H](c3ccc(N(C)C)cc3)C[C@@]21C
active: [1] 15.7 µM | [2] 25.4 µM | [3] 27.6 µM | [4] 80.6 µM | [5] 23.7 µM | BCL2L11 (gene 10018) 27.3 µM | [6] 29.7 µM | [7] 19 µM | [8] 6.74 µM | Caspase-3 (Homo sapiens) 27.4 µM

Cc1cc(C)c(O)c(C)c1
inactive: all assays above

CCCCCCCCOC(=O)CCCCCCCCC(=O)OCCCCCCCC
inactive: all assays above

NC(=O)N(O)[C@@H]1C=C[C@H](Oc2cccc(Oc3ccc(F)cc3)c2)C1
active: [1] 3.76 µM | [3] 64.5 µM | [5] 20.2 µM | BCL2L11 (gene 10018) 12.3 µM | [6] 37.7 µM | [7] 73.9 µM
inactive: [2] | [4] | [8] | Caspase-3 (Homo sapiens)

CCc1ccc(CCOc2ccc(CC3SC(=O)NC3=O)cc2)nc1 (stereo not drawn)
active: [1] 38.2 µM | [6] 84.6 µM | [7] 72.6 µM
not listed: [5]
inactive: all other assays above

c1ccc2cc3c(ccc4ccccc43)cc2c1
active: [5] 25.9 µM | BCL2L11 (gene 10018) 7.02 µM | [6] 15.9 µM
inactive: all other assays above

CCCCC(CC)COC(=O)CCCCC(=O)OCC(CC)CCCC (stereo not drawn)
inactive: all assays above

CN1CCC[C@H]1c1cccnc1
inactive: all assays above

CCCOc1sc(C(=O)N2CCC(c3cc(CN)ccc3F)CC2)c(C)c1Br
active: [8] 0.0539 µM
inactive: all other assays above

OCCC(F)(F)C(F)(F)C(F)(F)C(F)(F)C(F)(F)C(F)(F)F
inactive: all assays above

C=C(C)C(=O)OCCC(F)(F)C(F)(F)C(F)(F)C(F)(F)C(F)(F)C(F)(F)F
inactive: all assays above

OC1CCCCC1
inactive: all assays above

CC(O)CO (stereo not drawn)
inactive: all assays above

CCC(C)(C)C1CCC(O)CC1 (stereo not drawn)
inactive: all assays above

Cc1oc(-c2ccccc2)nc1CCOc1ccc(C[C@H](Nc2ccccc2C(=O)c2ccccc2)C(=O)O)cc1
active: [1] 26.1 µM | [4] 30.5 µM | BCL2L11 (gene 10018) 84.6 µM | [8] 75.6 µM | Caspase-3 (Homo sapiens) 32.7 µM
inactive: [2] | [3] | [5] | [6] | [7]

CCCCCCCCCCCCc1ccccc1S(=O)(=O)O
active: [1] 91.6 µM | [3] 50 µM | [5] 80 µM | [6] 80.3 µM | [7] 50 µM
inactive: [2] | [4] | BCL2L11 (gene 10018) | [8] | Caspase-3 (Homo sapiens)

COCC(C)O (stereo not drawn)
inactive: all assays above

CCCCCCCCC(=O)O
inactive: all assays above

CC[C@H](c1ccc(O)cc1)[C@@H](CC)c1ccc(O)cc1
active: [1] 83.6 µM | [4] 77.1 µM | BCL2L11 (gene 10018) 77.7 µM | Caspase-3 (Homo sapiens) 78.4 µM
inactive: all other assays above

CCc1nn(C2CCCCC2)c2cc(C3(C#N)CCC(C(=O)O)CC3)ccc12 (stereo not drawn)
active: [1] 50 µM | [3] 50 µM | [5] 64 µM | BCL2L11 (gene 10018) 8.54 µM | [6] 77.4 µM | [7] 74.3 µM
inactive: [2] | [4] | [8] | Caspase-3 (Homo sapiens)

CCCCC(CC)COC(=O)CCCCC(=O)OCc1ccccc1 (stereo not drawn)
not listed: [2]
inactive: all other assays above

O=C(OCCOCCOC(=O)c1ccccc1)c1ccccc1
inactive: all assays above
